Measurements as given in PubChem BioAssay (Tox21).
Records with an inconclusive call do not appear. Calls of active or inactive are those of the source. Unless noted, calls come from the whole dose curve; as a rule, active = well fitted curve in the direction sought with a large enough effect in the repeat runs; inconclusive = weak or mixed curves; inactive = no such curve, though single readings can be large; an effect the other way counts as inactive or inconclusive.

Tests used:
[1] = qHTS assay to identify small molecule agonists of the vitamin D receptor (VDR) signaling pathway - cell viability counter screen (AID 743224); note: nearly all actives have a fitted effect of over 50% in size
Outline: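 Cells: VDR-bla, 2,000/well, settled 4 h. Treatment: compounds in DMSO, 16 h, 37C/5% CO2. Readout: CellTiter-Glo luminescence after 30 min RT.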

[2] = qHTS assay to identify small molecule antagonists of the vitamin D receptor (VDR) signaling pathway - cell viability counter screen (AID 743225); note: nearly all actives have a fitted effect of over 50% in size
Outline: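 VDR-bla HEK 293T cells, 4 h pre-incubation at 37C, then compound plus 1-alpha,25-dihydroxyvitamin D3 (3 nM final) for 16 h. After the beta-lactamase FRET read, CellTiter-Glo was added to the same wells; luminescence after 30 min at room temperature.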

[3] = qHTS assay to identify small molecule agonists of the NFkB signaling pathway (AID 1159509; active = well fitted curve in the direction sought with a large enough effect in the signal ratio in the repeat runs, not every such curve was filed as active; the % refers to the signal ratio)
Outline: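 Readout: FRET fluorescence, 405 nm excitation, 460/530 nm emission; beta-lactamase expression disrupts FRET. Cells: ME-180 stably carrying NF-kB-driven bla reporter. Compound exposure 5 hr, 37 C, 5% CO2.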

[4] = qHTS assay to identify small molecule agonists of the endoplasmic reticulum stress response signaling pathway (AID 1159516; active = well fitted activation curve with a large enough effect in the signal ratio in the repeat runs, not every such curve was filed as active; the % refers to the signal ratio)
Outline: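 Cells are seeded at 1,500 per well and incubated overnight. Compounds in DMSO are added for 5 hr at 37 C, then beta-lactamase FRET substrate for 2 hr at room temperature, and fluorescence at 460 and 530 nm is measured.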

[5] = qHTS assay to identify small molecule agonists of the endoplasmic reticulum stress response signaling pathway - cell viability counter screen (AID 1159517; calls by dose curve;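 note: HeLa cells carrying an ER stress response element beta-lactamase reporter; nearly all actives have a fitted effect of over 50% in size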)
Outline: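 Cytotoxicity of test compounds toward ESRE-bla HeLa cells was assessed after 5 hr exposure. The luminescent CellTiter-Glo signal was measured 30 min after reagent addition.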

[6] = qHTS assay to identify small molecule antagonists of the retinoid-related orphan receptor gamma (ROR-gamma) signaling pathway - cell viability counter screen (AID 1159520); note: nearly all actives have a fitted effect of over 50% in size
Outline: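 Tet-on ROR gamma CHO cells (1,000/well) were plated 4 hr, given compounds in DMSO for 2 hr at 37 C, then induced with 1 uM final doxycycline for 16 hr. Viability was read as ATP by CellTiter-Glo luminescence after 30 min.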

[7] = qHTS assay to identify small molecule agonists of the AP-1 signaling pathway - cell viability counter screen (AID 1159525; calls by dose curve; note: nearly all actives have a fitted effect of over 55% in size)
Outline: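 Each titration point was normalised to DMSO and tetra n-octyl ammonium bromide controls. The read was Cell Titer Glo luminescence after 30 min at RT, following 5 h compound exposure of ME-180 AP-1-bla cells at 37 °C.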

[8] = qHTS assay to identify small molecule agonists of the AP-1 signaling pathway (AID 1159526; calls by dose curve)
[9] = qHTS assay to identify small molecule agonists of the RXR signaling pathway - cell viability counter screen (AID 1159529); note: nearly all actives have a fitted effect of over 50% in size
Outline: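 RXR-alpha-UAS-bla HEK 293T cells in medium with 2% charcoal-stripped FBS were preincubated 5 hr, then exposed to compounds for 16 hr at 37 C. Viability was read as CellTiter-Glo luminescence after 30 min at room temperature.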

[10] = qHTS assay to identify small molecule antagonists of the retinoid acid receptor (RAR) signaling pathway - cell viability counter screen (AID 1159551); note: nearly all actives have a fitted effect of over 35% in size
Outline: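 Cells (C3RL4) are plated, incubated overnight, dosed with compound in DMSO, then given retinol at 1 uM final. After 6 h at 37 C, CellTiter-Glo is added and luminescence read following 30 min at room temperature.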

[11] = qHTS assay to identify small molecule antagonists of the retinoic acid receptor (RAR) signaling pathway (AID 1159552; note: nearly all actives have a fitted effect of over 50% in size)
Outline: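 RARE-luc C3RL4 cells; cpds + 1 uM (final) retinol, 6 hr, 37 C/5% CO2; luciferase reagent, 30 min RT, luminescence readout. Inhibitors of retinol-driven signal scored.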

[12] = qHTS assay to identify small molecule agonists of the retinoic acid receptor (RAR) signaling pathway (AID 1159553); conditions: C3RL4 RARE luciferase reporter, agonist, 6 h; activation: at 73.3 µM (top of the series); note: potency is the fitted concentration of half-maximal effect
Outline: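 Seed C3RL4 reporter cells at 1,000 per well and incubate overnight at 37 C. Add compounds in DMSO, incubate 6 hr. Add luciferase reagent, wait 30 min at room temperature, read luminescence.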

[13] = qHTS assay to identify small molecule antagonists of the estrogen related receptor (ERR) signaling pathway from Tox21 library - cell viability counter screen (AID 1224834); note: nearly all actives have a fitted effect of over 30% in size
Outline: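 ERR cells, 2,000/well; 6 h settle at 37 C/5% CO2; pin-tool compound transfer in DMSO; 17.5 h at 37 C; CellTiter-Fluor, 30 min; fluorescence intensity.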

[14] = molecular target: Luciferin 4-monooxygenase (Photinus pyralis) (UniProt P08659); experiment: qHTS assay to identify small molecule inhibitors of firefly luciferase (AID 1224835); note: nearly all actives have a fitted effect of over 25% in size; note: potency is the fitted concentration of half-maximal effect
Outline: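 Quantitative HTS format; KM concentrations of both substrates. Purified P. pyralis FLuc activity quantified from luminescence images.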

[15] = qHTS assay to identify small molecule agonists of the constitutive androstane receptor (CAR) signaling pathway - cell viability counter screen (AID 1224836); note: nearly all actives have a fitted effect of over 45% in size
Outline: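 HepG2 cells stably carrying hCAR and a CYP2B6-2.2kb reporter were plated 4 h, then given compounds at 15 concentrations plus PK11195 (final 0.75 uM). After 23 h at 37 C, viability was read by CellTiter-Fluor fluorescence.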

[16] = qHTS assay to identify small molecule antagonists of the constitutive androstane receptor (CAR) signaling pathway - cell viability counter screen (AID 1224837); note: nearly all actives have a fitted effect of over 45% in size
Outline: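 Viability was measured with CellTiter-Fluor in a HepG2 line carrying stably transfected hCAR and a CYP2B6-2.2kb construct. Cells were exposed for 23 hr at 37 C to 15 compound concentrations with 50 nM CITCO as agonist.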

[17] = molecular target: Nuclear receptor ROR-gamma (Homo sapiens) (UniProt P51449); experiment: qHTS assay to identify small molecule antagonists of the retinoid-related orphan receptor gamma (ROR-gamma) signaling pathway (AID 1159521)
Outline: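 Tet-on RORγ CHO cells carrying a ROR response element–luciferase reporter were pretreated with compounds for 2 h, then induced with 1 uM (final) doxycycline hyclate for 16 h at 37 C. Antagonism was read as decreased ONE-Glo luminescence.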

[18] = molecular target: Retinoic acid receptor RXR-alpha (Homo sapiens) (UniProt P19793); experiment: qHTS assay to identify small molecule agonists of the RXR signaling pathway (AID 1159527; calls by dose curve; note: nearly all actives have a fitted effect of over 35% in size)
Outline: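 GeneBLAzer RXR-alpha-UAS-bla HEK 293T cells in medium with 2% charcoal-stripped FBS, pre-incubated 5 hr at 37 C, then exposed to compounds 16 hr. Beta-lactamase reporter read by FRET substrate, 2 hr room temperature, 460/530 nm emission.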

[19] = molecular target: Nuclear receptor subfamily 1 group I member 3 (Homo sapiens) (UniProt Q14994); experiment: qHTS assay to identify small molecule antagonists of the constitutive androstane receptor (CAR) signaling pathway (AID 1224838);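 note: HepG2 cells stably expressing hCAR with CYP2B6 luciferase reporter stimulated by CITCO; nearly all actives have a fitted effect of over 40% in size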
Outline: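 Antagonist mode used CITCO at a final 50 nM to activate CAR in human hepatoma HepG2 cells carrying stable hCAR and a 2.2 kb CYP2B6 promoter-luciferase construct. Compounds were tested at 15 concentrations over 24 h, with luminescence as the end point.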

[20] = qHTS assay to identify small molecule agonists of the NFkB signaling pathway - cell viability counter screen (AID 1159515; calls by dose curve; note: nearly all actives have a fitted effect of over 55% in size)
Outline: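 Cells are seeded (2,000 NFkB-bla ME-180 per well), rested overnight, and dosed with DMSO-dissolved compounds for 5 hr at 37 C. Viability is then read by CellTiter-Glo luminescence after 30 min at room temperature.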

Measured: Potency

Retinoic acid receptor RXR-alpha (Homo sapiens), sequence (P19793 whole entry, looked up): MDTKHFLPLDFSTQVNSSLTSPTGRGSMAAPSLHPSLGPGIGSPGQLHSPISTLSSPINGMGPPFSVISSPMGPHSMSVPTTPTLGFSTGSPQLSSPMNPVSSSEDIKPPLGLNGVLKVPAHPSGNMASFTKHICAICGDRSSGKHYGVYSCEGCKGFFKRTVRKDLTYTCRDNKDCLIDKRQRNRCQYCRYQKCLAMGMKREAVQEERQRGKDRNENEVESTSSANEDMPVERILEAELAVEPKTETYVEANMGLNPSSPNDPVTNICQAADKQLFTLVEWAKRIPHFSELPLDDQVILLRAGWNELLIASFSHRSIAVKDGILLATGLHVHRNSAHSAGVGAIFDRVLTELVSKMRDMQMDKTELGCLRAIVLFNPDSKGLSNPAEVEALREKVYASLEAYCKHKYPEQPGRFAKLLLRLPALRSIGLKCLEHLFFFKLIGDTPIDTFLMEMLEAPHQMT
Luciferin 4-monooxygenase (Photinus pyralis), sequence (P08659 whole entry, looked up): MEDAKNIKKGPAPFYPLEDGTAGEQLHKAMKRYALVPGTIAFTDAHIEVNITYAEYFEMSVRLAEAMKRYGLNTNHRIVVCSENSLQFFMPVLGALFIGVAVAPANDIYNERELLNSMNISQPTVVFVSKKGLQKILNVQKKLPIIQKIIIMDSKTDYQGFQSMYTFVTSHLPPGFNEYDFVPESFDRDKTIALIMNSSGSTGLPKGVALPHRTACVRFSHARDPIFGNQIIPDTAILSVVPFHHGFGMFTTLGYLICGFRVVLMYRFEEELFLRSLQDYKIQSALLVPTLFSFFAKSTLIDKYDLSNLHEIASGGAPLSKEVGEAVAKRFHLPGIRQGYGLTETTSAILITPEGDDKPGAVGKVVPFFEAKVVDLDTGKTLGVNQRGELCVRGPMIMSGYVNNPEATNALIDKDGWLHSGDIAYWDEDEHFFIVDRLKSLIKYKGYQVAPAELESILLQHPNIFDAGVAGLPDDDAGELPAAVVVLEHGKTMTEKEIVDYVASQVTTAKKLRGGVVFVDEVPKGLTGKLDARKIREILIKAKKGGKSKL
Nuclear receptor subfamily 1 group I member 3 (Homo sapiens), sequence (Q14994 whole entry, looked up): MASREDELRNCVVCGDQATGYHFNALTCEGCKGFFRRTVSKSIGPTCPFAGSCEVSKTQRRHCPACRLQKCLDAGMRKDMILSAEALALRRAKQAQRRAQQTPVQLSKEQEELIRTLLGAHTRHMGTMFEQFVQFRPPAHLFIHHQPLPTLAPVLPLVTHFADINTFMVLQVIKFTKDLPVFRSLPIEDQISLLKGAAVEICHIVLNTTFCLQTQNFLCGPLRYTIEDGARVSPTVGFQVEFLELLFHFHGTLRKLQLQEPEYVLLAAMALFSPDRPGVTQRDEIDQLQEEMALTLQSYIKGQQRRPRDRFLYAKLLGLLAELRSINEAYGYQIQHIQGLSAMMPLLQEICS

CCCCC/C=C/CC(=O)OC
not listed: [17] | [18] | [19] | [20]
inactive: all other assays above

CCCCCCCCCCCCCCCC(=O)NCCO
not listed: [20]
inactive: all other assays above

Nc1cc(S(=O)(=O)O)ccc1S(=O)(=O)O
not listed: [3] | [19]
inactive: all other assays above

O=C(O)c1ccccc1C(=O)OCc1ccccc1
active: [12] 48.6 µM | [14] 39.9 µM
not listed: [3]
inactive: all other assays above

CCCCCCCCCCCCCCCCCCN(C)C
not listed: [2] | [19] | [20]
inactive: all other assays above

OC[C@@H](O)[C@H](O)[C@@H](O)[C@@H](O)CO
not listed: [10] | [13] | [14] | [17] | [18] | [19]
inactive: all other assays above

CC(C)SCc1ccco1
not listed: [10] | [14] | [17] | [19] | [20]
inactive: all other assays above

CC(=O)OCCCc1ccccc1
not listed: [14] | [15] | [18] | [19] | [20]
inactive: all other assays above
